FMDV antiviral – High Throughput Screening for Foot and Mouth Disease Virus Antivirals | AID 1159524, 2015 | FMDV antiviral cell-based qHTS | hit rate 1.2% among 410,000 | Potency, µM (highest dose often 57.9 µM), for the others: at the highest dose activity change, negative = inhibition, hits mostly inhibitors; calls by dose curve; tested in HEK293T cells; also: read-out not given here; potency is read from the fitted curve at half-maximal effect; nearly all actives have a fitted effect of over 45% in size
VACV Venus inh – qHTS for Stage-Specific Inhibitors of Vaccinia Orthopoxvirus: Venus Reporter Primary qHTS. Vaccinia virus Venus reporter expression, fluorescence. Potency, µM (highest dose often 36.5 µM), for the others: at the highest dose activity change, negative = inhibition, hits mostly inhibitors. hit rate 0.46% among 330,000. AID 720580, 2013; calls by dose curve; tested in A549 cells; also: potency is read from the fitted curve at half-maximal effect; nearly all actives have a fitted effect of over 30% in size
VACV mCherry inh – qHTS for Stage-Specific Inhibitors of Vaccinia Orthopoxvirus: mCherry Reporter Primary qHTS | Vaccinia virus mCherry reporter infection, fluorescence | AID 720579, 2013 | Potency, µM (top dose mostly 36.5 µM), for the others: at the highest dose activity change, negative = inhibition, actives largely listed as inhibitors | hit rate 0.63% among 310,000; calls by dose curve; tested in A549 cells; also: potency is read from the fitted curve at half-maximal effect; nearly all actives have a fitted effect of over 35% in size
HCMV inh – qHTS Assay for inhibitors of the human cytomegalovirus (HCMV); HFF cells, HCMV-luciferase reporter, 72 h; stronger effect = lower value; activity change, negative = inhibition, % at 57.5 µM; hit rate 4.5% among 410,000; in the data active = activity change below about -60%; inconclusive = no clear call, values can overlap the other calls; inactive = above about -39%
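Cell-based, HFFs, 1000 cells/well, 16 h 37C; cpds in DMSO + HCMV-luc, MOI 1 PFU/cell; 72 h 37C; OneGlo luminescence after 5 min RT; norm. to buffer vs Salinomycin 10uM.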
FBPA Giardia inh – qHTS Assay for Inhibitors of Fructose-1,6-bisphosphate Aldolase from Giardia Lamblia. A8B2U2. purified Giardia FBPA. Potency, µM (top dose mostly 59.6 µM), for the others: at the top dose activity, negative = inhibition, actives largely listed as inhibitors. hit rate 0.71% among 290,000. AID 2451, 2010; also: potency is read from the fitted curve at half-maximal effect; nearly all actives have a fitted effect of over 55% in size
Target sequence (A8B2U2 whole entry, looked up): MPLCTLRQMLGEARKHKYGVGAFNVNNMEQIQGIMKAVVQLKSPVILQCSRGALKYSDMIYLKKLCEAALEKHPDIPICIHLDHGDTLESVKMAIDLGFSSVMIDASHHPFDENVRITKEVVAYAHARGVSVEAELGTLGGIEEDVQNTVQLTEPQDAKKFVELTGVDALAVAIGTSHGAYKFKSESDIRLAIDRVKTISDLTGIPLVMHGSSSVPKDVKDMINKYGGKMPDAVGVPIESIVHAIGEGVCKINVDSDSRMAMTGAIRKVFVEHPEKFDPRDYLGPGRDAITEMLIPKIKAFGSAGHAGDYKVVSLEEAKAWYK
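Giardia FBPA (40 nM reagent) was preincubated 10 min at RT with compound (up to 57.5 uM final), then substrate plus GAPDH/TPI/NAD/arsenate coupling system with diaphorase/resazurin was added; resorufin fluorescence (525/598 nm) was read after 20 min.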
HCV inh – qHTS Assay for Inhibitors of Hepatitis C Virus (HCV). Potency, µM (series often up to 41.8 µM), for the others: top-dose activity change, negative = inhibition, actives largely listed as inhibitors. AID 651820, 2012. hit rate 3.4% among 340,000. Huh7.5.1 HCVcc-Cre infection, luciferase reporter, 44 h; also: potency is read from the fitted curve at half-maximal effect
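Compounds are dispensed onto cells plated 4 h earlier at 1,000 per well, with HCVcc-Cre virus (about 0.5 moi) added next. Following 44 h of culture, luminescent signal is measured for 15 sec after 15 min with substrate at room temperature.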
An asterisk follows results filed as active; [ ] = remark or other dose. Compounds with a hit are over-represented: about 7.5% of the library has one in this group of screens. Unless noted, calls follow the shape of the dose curve; as a rule, active = well fitted curve in the direction sought with a large enough effect; inconclusive = small, poorly fitted or top-dose-only effect, or another doubt; inactive = no such curve, though single readings can be large; an effect the other way counts as inactive or inconclusive. % is scaled to controls: 0 for no effect and ±100 for the full control effect.

Results for C[n+]1ccc(-c2ccccc2)c2ccccc21 ?
FMDV antiviral: inconclusive; VACV Venus inh: -18%; VACV mCherry inh: -7%; HCMV inh: -87*; HCV inh: inconclusive

Results for C=C(C)C(=O)Oc1ccc(N=Nc2ccc(C)cc2)ccc1=O ?
FMDV antiviral: inconclusive; VACV Venus inh: -23%; VACV mCherry inh: -27%; HCMV inh: 0; HCV inh: 11µM*

How did CN(Cc1ccccc1)C(=O)CCCn1c(=O)c2cccn2c2cccnc21 do in these assays?
FMDV antiviral: -5%; HCMV inh: -35; HCV inh: -11%

How did CCC(C)(C)c1ccc(OCCCC[n+]2ccc(C)cc2)c(C(C)(C)CC)c1 do in these assays?
FMDV antiviral: inconclusive; HCMV inh: -97*; FBPA Giardia inh: -3%; HCV inh: inconclusive

How did COc1cc(=O)n2c(c1C(=O)N(C)Cc1nonc1C)CCN(Cc1cc(C)ccc1C)CC2 do in these assays?
FMDV antiviral: -19%; VACV Venus inh: -7%; VACV mCherry inh: -14%

What do the screens show for `COc1ccc(CCNC(=O)C23CCC(C)(C(=O)O2)C3(C)C)cc1OC` (stereo not given)?
FMDV antiviral: -1%; HCMV inh: 16; FBPA Giardia inh: 4%; HCV inh: 13%

Results for COC(=O)[C@H](Cc1ccccc1)N(Cc1ccc(C)cc1)S(C)(=O)=O ?
VACV Venus inh: -28%; VACV mCherry inh: -13%

Results for COc1cc(OC)c(NS(=O)(=O)c2c(C(=O)N3CCCCC3)c(C)n(C)c2C)cc1Cl ?
FMDV antiviral: 17%; HCMV inh: -15; HCV inh: 6%

Results for Cc1c(C(=O)N/N=C/c2c(O)ccc3ccccc23)nnn1-c1nonc1N ?
FMDV antiviral: -11%; VACV Venus inh: 13%; VACV mCherry inh: -24%; HCMV inh: -98*; FBPA Giardia inh: 7%; HCV inh: inconclusive

How did COc1cc(OC)cc(C(=O)N2CCCC(n3cc(C(=O)NCC(C)C)nn3)C2)c1 (stereo not given) do in these assays?
FMDV antiviral: 11%; VACV Venus inh: -4%; VACV mCherry inh: -10%

Results for Cc1ccc(NS(=O)(=O)c2ccc(C(=O)OCC(=O)NCC3CCCO3)cc2)cc1 (stereo not given) ?
FMDV antiviral: 11%; VACV Venus inh: -11%; VACV mCherry inh: -5%; HCMV inh: -11; FBPA Giardia inh: 10%; HCV inh: 0%

Results for Cc1cc(C)cc(NC(=O)CSc2oc(-c3ccco3)nc2S(=O)(=O)c2ccc(Cl)cc2)c1 ?
FMDV antiviral: -1%; VACV Venus inh: inconclusive; VACV mCherry inh: inconclusive; HCMV inh: -62*

What do the screens show for `CCN(C(=O)C(=O)c1c[nH]c2ccccc12)c1ccccc1`?
FMDV antiviral: 2%; HCMV inh: 27; FBPA Giardia inh: -10%; HCV inh: -3%

Results for Cc1cccc(C)c1NC(=O)C(c1ccncc1)n1c(=O)c(-c2ccco2)nc2ccccc21 (stereo not given) ?
FMDV antiviral: 31%; VACV Venus inh: -18%; VACV mCherry inh: -18%; HCMV inh: 25

What do the screens show for `Nc1nonc1-n1nnc(C(=O)N/N=C/c2cc(Br)ccc2O)c1CNc1ccccc1`?
FMDV antiviral: -20%; VACV Venus inh: -5%; VACV mCherry inh: -14%; HCMV inh: -93*; HCV inh: 10µM*

Results for CCOC(=O)Cn1c(=O)n(Cc2ccc(C)cc2)c(=O)c2cccnc21 ?
FMDV antiviral: -21%; HCMV inh: 0; FBPA Giardia inh: 2%; HCV inh: 0.79µM*

How did COc1ccc(CCNC(=O)C(=O)NCCC2CCCCN2S(=O)(=O)c2ccccc2)cc1 (stereo not given) do in these assays?
FMDV antiviral: inconclusive; VACV Venus inh: -19%; VACV mCherry inh: -25%; HCMV inh: inconclusive; HCV inh: -5%

How did COc1ccccc1OC1=NS(=O)(=O)c2ccccc21 do in these assays?
FMDV antiviral: 40µM*; VACV Venus inh: -9%; VACV mCherry inh: -6%; HCMV inh: 34; FBPA Giardia inh: 25%; HCV inh: 22%

How did CC(C)CCCCCCCCCCCCC(=O)NCC(=O)NC1C(O)C(O)C(Nc2ncnc3nc[nH]c23)OC1C(O)CO (stereo not given) do in these assays?
FMDV antiviral: inconclusive; VACV Venus inh: 11µM*; VACV mCherry inh: 40µM*; HCV inh: inconclusive

How did COc1cc(NC(=O)c2n[nH]c(=O)c3ccccc23)cc(OC)c1 do in these assays?
FMDV antiviral: -14%; HCMV inh: -36; FBPA Giardia inh: 0%; HCV inh: 5%

What do the screens show for `Cc1ccc(S(=O)(=O)NCC(=O)OCCOc2cccc(Cl)c2)cc1`?
FMDV antiviral: 0%; HCMV inh: 48; HCV inh: -13%

How did O=c1cc(/C=C/c2ccc([N+](=O)[O-])cc2)c2ccccc2[nH]1 do in these assays?
VACV Venus inh: -13%; VACV mCherry inh: inactive

What do the screens show for `COc1ccc(CCNC(=O)Cn2cnc3scc(-c4ccccc4)c3c2=O)cc1OC`?
FMDV antiviral: -18%; HCMV inh: -102*; FBPA Giardia inh: 1%; HCV inh: -19%

How did COc1ccc(-c2nc(NC(=O)CCNC(=O)c3ccco3)sc2C)cc1 do in these assays?
FMDV antiviral: inconclusive; HCMV inh: -21; FBPA Giardia inh: -2%; HCV inh: inconclusive

Results for Cc1cc(Nc2cccc(Cl)c2)nc2ccc(NC(=O)c3cncc(Br)c3)cc12 ?
FMDV antiviral: -13%; VACV Venus inh: -23%; VACV mCherry inh: -3%; HCMV inh: -100*

How did COc1ccc(NC(=O)c2cc(F)cc(F)c2)cc1S(=O)(=O)N1CCCCC1 do in these assays?
FMDV antiviral: -25%; VACV Venus inh: -12%; VACV mCherry inh: -17%; HCMV inh: inconclusive; HCV inh: 10µM*

How did CC(=O)Nc1ccc(NS(=O)(=O)c2c(C)nc3sccn3c2=O)cc1 do in these assays?
FMDV antiviral: -1%; VACV Venus inh: -5%; VACV mCherry inh: -13%; HCMV inh: 17

How did CC(C)c1ccccc1OCC(=O)Nc1ccc2[nH]ncc2c1 do in these assays?
FMDV antiviral: -5%; VACV Venus inh: -21%; VACV mCherry inh: -15%; HCMV inh: inconclusive; FBPA Giardia inh: -9%; HCV inh: 22µM*

How did Clc1cccc(Cl)c1C1N2CCCN12 (stereo not given) do in these assays?
FMDV antiviral: -18%; VACV Venus inh: 1%; VACV mCherry inh: inactive; HCMV inh: -63*; FBPA Giardia inh: 3%; HCV inh: 6%

Results for COc1ccc(CC2NCC(O)C2OC(C)=O)cc1 (stereo not given) ?
FMDV antiviral: inconclusive; VACV Venus inh: 0.11µM*; VACV mCherry inh: 0.0089µM*; HCMV inh: -109*; FBPA Giardia inh: 0%; HCV inh: 0.56µM*

Screening data from PubChem BioAssay.
